The record followed here is PubChem BioAssay (NCATS).

Values joined by “and” are separate entries in the source; they are usually repeats but may differ in a detail not shown here. Equal entries are not always repeated. Values without a mark were called inactive. Results filed as inconclusive are left out. Active and inactive are the calls of the source. Unless noted, the call rests on the fitted dose curve; in most records, active means well fitted inhibition curve with a large enough effect; inconclusive means small, poorly fitted or top-dose-only effect; inactive means flat fitted curve, though single readings scatter.

Assay [1] can be described thus: Drug repurposing screens with cells derived from glioblastoma tumor samples (AID 1345199). Further: nearly all actives have a fitted effect of over 40% in size. Further: potency means the concentration at half of the fitted maximal effect. On activity, negative = cell killing: on the % scale 0 is the no-effect control and ±100 the full control effect. As to conditions: GBM patient neurospheres viability, ATP luminescence, 48 h. In a few lines:
(§1)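 Four patient lines of CD133+ GBM neurospheres were screened at several concentrations; hits were retested in those lines plus three slower-growing GBM lines, using 48-hour treatment and ATP-based viability.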

The subject of assay [2] is astro (control astrocytes). The assay is described as above. As to conditions: viability, ATP luminescence, 48 h; series mostly up to 45.9 µM. In a few lines: as §1
The target in assay [3] is Nuclear receptor subfamily 1 group I member 2 (Rattus norvegicus) (UniProt Q9R1A7). In words: qHTS assay for small molecule activators of the rat pregnane X receptor (rPXR) signaling pathway (AID 651751; call rule not given here; further: 0% is about no effect). As to conditions: rPXR reporter cells, luciferase (One-Glo), 24 h. For orientation: qHTS replaces the single test concentration by a dilution series.
Sequence of Nuclear receptor subfamily 1 group I member 2 (Rattus norvegicus) (Q9R1A7 whole entry, looked up): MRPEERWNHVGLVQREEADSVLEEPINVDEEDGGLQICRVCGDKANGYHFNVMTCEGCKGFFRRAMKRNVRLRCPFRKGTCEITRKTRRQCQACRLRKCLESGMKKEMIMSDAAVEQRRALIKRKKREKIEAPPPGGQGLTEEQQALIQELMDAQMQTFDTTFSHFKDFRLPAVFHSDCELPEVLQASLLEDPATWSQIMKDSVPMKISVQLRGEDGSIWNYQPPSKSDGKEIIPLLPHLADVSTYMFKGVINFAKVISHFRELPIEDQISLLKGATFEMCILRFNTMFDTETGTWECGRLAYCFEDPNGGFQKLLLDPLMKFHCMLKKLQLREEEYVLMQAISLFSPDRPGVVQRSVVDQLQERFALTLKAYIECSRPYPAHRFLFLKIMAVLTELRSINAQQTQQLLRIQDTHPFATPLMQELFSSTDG
A short description of assay [4]: qHTS assay for small molecule activators of the human pregnane X receptor (PXR) signaling pathway (AID 720659; call rule not given here; further: 0% is about no effect). The following applies: DPX-2 HepG2 CYP3A4-luciferase, 24 h; series mostly up to 92.3 µM.
[5] abbreviates: at 45.9 µM (top of the series), tumour line B.
[6] abbreviates: at 45.9 µM (top of the series), tumour line D.
The mark [7] stands for this setting: at 46.1 µM (top of the series), tumour line C.
[8] abbreviates: at 46 µM (top of the series), tumour line A.
Where [9] appears, read: at 20 µM (top of the series), tumour line C.
Setting [10] is: at 21.2 µM (top of the series), tumour line B.
[11] abbreviates: at 21.2 µM (top of the series), tumour line D.

With `Clc1ccc(C2(Cn3cncn3)OCCO2)c(Cl)c1`, the activity, negative = cell killing in assay [1] (setting [5]) was -15.5%; in assay [1] (setting [6]), 0.916%; in assay [1] (setting [7]), -23.5%. Besides, the Potency entry in assay [2] was “inactive”.
The like results for `CCCC(C)C1(CC)C(=O)NC(=O)NC1=O` (configuration not stated) were, in that order, -11.9%, 0.152%, -8.48% and “inactive”.
The like results for `COC(=O)[C@@H]1[C@H]2CC[C@@H](C[C@H]1OC(=O)c1ccccc1)N2C` were, in that order, -0.119%, 4.05%, -3.81% and “inactive”.
The like results for `N#CC1(N2CCCCC2)CCCCC1` were, in that order, -11.3%, -14.5%, -18% and “inactive”.
As to `CCOC(=O)c1ccccc1C(=O)OCC`, the activity, negative = cell killing in assay [1] (setting [5]) is -8.14%; in assay [1] (setting [6]) it was -11.3%; in assay [1] (setting [8]), -28.3%; in assay [1] (setting [7]), 0.324%. For the same compound, the Potency entry in assay [2] was “inactive”. Also, in assay [3], the max response was 2.54% and 6.22% and -3.04%. Also, the result in assay [4] was inactive.
Take `Cc1cccc(C(C)c2cnc[nH]2)c1C` (configuration not stated): the activity, negative = cell killing in assay [1] (setting [5]) was -17.4%; in assay [1] (setting [6]), 6.82%; in assay [1] (setting [7]), -27%. Further, the Potency result in assay [2] is “inactive”.
Turning to `O=C(CS(=O)C(c1ccccc1)c1ccccc1)NO` (configuration not stated), the figures for the activity, negative = cell killing in assay [1] (setting [5]), in assay [1] (setting [8]) and in assay [1] (setting [7]) were -1.04%, -19.6% and -22%, respectively. Also, the Potency entry in assay [2] is “inactive”.
Turning to `O=C(OCCN1CCCCC1)C(O)(c1ccccc1)c1ccccc1`, the activity, negative = cell killing in assay [1] (setting [5]) was -11.1%; in assay [1] (setting [6]), -8.82%; in assay [1] (setting [7]) it was -26.9%. Also, the Potency result in assay [2] was “inactive”.
As to `CCC(=O)O[C@@](Cc1ccccc1)(c1ccccc1)[C@@H](C)CN(C)C`, the activity, negative = cell killing in assay [1] (setting [9]) is 2.51%; in assay [1] (setting [10]), -6.39%; in assay [1] (setting [11]), -21.4%. The Potency result in assay [2] was “inactive”.
Regarding `C[C@]12CC[C@H]3[C@@H](CC[C@@]45O[C@@H]4C(O)=C(C#N)C[C@]35C)[C@@H]1CC[C@@H]2O`, the figures for the activity, negative = cell killing in assay [1] (setting [5]), in assay [1] (setting [6]) and in assay [1] (setting [7]) were 0.146%, -21.9% and -5.72%, respectively. Further, the Potency result in assay [2] was “inactive”.
In the case of `CN[C@H]1C[C@@H](N)[C@H](O)[C@@H](O[C@@H]2O[C@H](CO)[C@H](O)[C@@H]3OC4(O[C@H]23)O[C@H](C(N)CO)[C@H](O)[C@H](O)[C@H]4O)[C@@H]1O` (some centres not stated), the activity, negative = cell killing in assay [1] (setting [6]) is -24.2%; in assay [1] (setting [8]), -23.6%; in assay [1] (setting [7]), 9% and -3.99%. Also, in assay [2], the Potency entry was “inactive”.
On to `C[C@@H](Cc1ccccc1)N(C)C`, for which the activity, negative = cell killing is -4.88% in assay [1] (setting [5]), -10.7% in assay [1] (setting [6]) and -6.52% in assay [1] (setting [7]). Also, the Potency entry in assay [2] was “inactive”.
Regarding `O=C1CCCCC1CN1CCCCC1` (configuration not stated), the activity, negative = cell killing in assay [1] (setting [5]) is -12.3%; in assay [1] (setting [6]) it was 4.04%; in assay [1] (setting [7]), -15.7%. For the same compound, the Potency result in assay [2] is “inactive”.
The like results for `CCC1(CC)C(=O)NC(=O)N(C)C1=O` were, in that order, -3.71%, -23.6%, -31.1% and “inactive”.
For `ClCC1CO1` (configuration not stated), the activity, negative = cell killing in assay [1] (setting [5]) was -15%; in assay [1] (setting [6]) it was -9.19%; in assay [1] (setting [8]), -27.8%; in assay [1] (setting [7]), -16.2%. Further, in assay [2], the Potency entry was “inactive”. Moreover, the max response in assay [3] is 1.11%. In addition, the outcome in assay [4] was inactive.
For `COc1ccc(OC)c([C@@H](O)[C@H](C)N)c1`, the activity, negative = cell killing in assay [1] (setting [5]) is -15.8%; in assay [1] (setting [6]), -1.31%; in assay [1] (setting [7]), -18.1%. Further, the Potency result in assay [2] is “inactive”.
On to `CC[C@H]1[C@@H]2C[C@H]3[C@@H]4N(C)c5ccccc5[C@]45C[C@@H](C2[C@H]5O)N3[C@@H]1O` (some centres not stated), for which the activity, negative = cell killing in assay [1] (setting [9]) is 5.4%; in assay [1] (setting [10]), 2.75%; in assay [1] (setting [11]) it was 6.31%. For the same compound, in assay [2], the Potency result was “inactive”.
Regarding `c1ccc2sc(SNC3CCCCC3)nc2c1`, the activity, negative = cell killing in assay [1] (setting [5]) is -13.7%; in assay [1] (setting [6]), -11.7%; in assay [1] (setting [7]) it was -8.99%. Besides, the Potency result in assay [2] is “inactive”.
The like results for `Cc1ccccc1-n1c(CF)nc2ccc(N)cc2c1=O` were, in that order, -13.6%, 0.0058%, -23.5% and “inactive”.
Take `[2H]C([2H])([2H])[C@H](N)Cc1ccccc1`: the activity, negative = cell killing in assay [1] (setting [5]) is -8.74%; in assay [1] (setting [6]) it was -8.54%; in assay [1] (setting [7]), -22.7%. Moreover, the Potency entry in assay [2] is “inactive”.
The like results for `C=CCN1CC[C@]23c4c5ccc(O)c4O[C@H]2[C@@H](O)C=C[C@H]3[C@H]1C5` were, in that order, -22.5%, 3.8%, -4.91% and “inactive”.
The like results for `NCC(O)c1cccc(O)c1` (configuration not stated) were, in that order, -9.47%, -16.5%, -10.7% and “inactive”.
In the case of `C[C@]12CCC(=O)C[C@@H]1CC[C@@H]1[C@@H]2CC[C@]2(C)[C@@H](O)CC[C@@H]12`, the activity, negative = cell killing in assay [1] (setting [5]) is -19.9%; in assay [1] (setting [6]), -25.4%; in assay [1] (setting [7]), -25.5%. The Potency in assay [1] (tumour line A) is 12.6 µM (active). For the same compound, in assay [3], the max response is 6.67% and 13%.
Regarding `ClC(Cl)(Cl)Cl`, the activity, negative = cell killing was -3.78% in assay [1] (setting [5]), 4.09% in assay [1] (setting [6]), -14.3% in assay [1] (setting [8]) and -6.14% in assay [1] (setting [7]). In addition, the Potency entry in assay [2] is “inactive”. In assay [4], the call was inactive.
With `O=Cc1ccco1`, the activity, negative = cell killing is -3.46% in assay [1] (setting [5]), 2.23% in assay [1] (setting [6]), -6.89% in assay [1] (setting [8]) and -7% in assay [1] (setting [7]). Further, in assay [2], the Potency entry was “inactive”. Also, in assay [3], the max response was 4.33%. Besides, the outcome in assay [4] was inactive.
